Test results: the supplement of paper PMC8371130
Structures can show the parent of a compound that is named as a salt.

Test system: HL-1
Assay: relative cell viability (CellTiter-Glo) vs DMSO control (% of DMSO control); higher = more viable cells
Method in brief: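 HL-1 mouse atrial cardiomyocytes were plated in 384-well plates at 1000 cells per well together with compounds at 40, 200, 1000 or 5000 nM in 0.01% DMSO. One day later, cells went to a hypoxic workstation (1% O2) for 48 h, then were reoxygenated for 24 h in a normal incubator, or stayed in normoxia for the same time. Cell viability was read by CellTiter-Glo luminescence and normalised to vehicle-treated control cells.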

[1] = oxygen condition: hypoxia 48 h (1% O2) + reoxygenation 24 h, 40 nM
[2] = oxygen condition: hypoxia 48 h (1% O2) + reoxygenation 24 h, 200 nM
[3] = oxygen condition: hypoxia 48 h (1% O2) + reoxygenation 24 h, 1000 nM
[4] = oxygen condition: hypoxia 48 h (1% O2) + reoxygenation 24 h, 5000 nM
[5] = oxygen condition: normoxia 72 h, 40 nM
[6] = oxygen condition: normoxia 72 h, 200 nM
[7] = oxygen condition: normoxia 72 h, 1000 nM
[8] = oxygen condition: normoxia 72 h, 5000 nM

Row | SMILES | relative cell viability [1] | relative cell viability [2] | relative cell viability [3] | relative cell viability [4] | relative cell viability [5] | relative cell viability [6] | relative cell viability [7] | relative cell viability [8]
1 | O=C(O)Cc1cc(I)c(Oc2ccc(O)c(I)c2)c(I)c1 [Tiratricol] | 96.6 | 99.5 | 104 | 119 | 103 | 103 | 101 | 126
2 | COc1ccccc1OCC(O)CN1CCN(CC(=O)Nc2c(C)cccc2C)CC1 (centres undefined) [Ranolazine dihydrochloride] | 88.7 | 89.7 | 86.8 | 108 | 98.5 | 97.1 | 98.8 | 110
3 | Nc1ccn([C@@H]2O[C@H](CO)[C@@H](O)C2(F)F)c(=O)n1 [Gemcitabine HCl] | 3.53 | 3.99 | 3.86 | 3.72 | 3.77 | 4.75 | 3.77 | 3.39
4 | CN(C)[C@@H](CCOc1cccc2ccccc12)c1ccccc1 [Dapoxetine hydrochloride] | 96.3 | 102 | 99.8 | 89.2 | 101 | 103 | 104 | 76.3
5 | CCC(=O)NCC[C@@H]1CCc2ccc3c(c21)CCO3 [Ramelteon] | 104 | 116 | 110 | 111 | 105 | 108 | 118 | 107
6 | C[C@H](N[C@@H](CCc1ccccc1)C(=O)O)C(=O)N1CCC[C@H]1C(=O)O [Enalaprilat dihydrate] | 104 | 106 | 102 | 110 | 104 | 99 | 107 | 109
7 | CC(C)NCC(O)COc1ccc(CCOCC2CC2)cc1 (centres undefined) [Betaxolol] | 99.8 | 98.5 | 100 | 101 | 96.4 | 100 | 99.6 | 108
8 | O=C(c1ccccc1)c1ccc2n1CCC2C(=O)O (centres undefined) [Ketorolac] | 104 | 105 | 104 | 109 | 102 | 98.3 | 103 | 111
9 | CN(C)CCc1c[nH]c2ccc(CS(=O)(=O)N3CCCC3)cc12 [Almotriptan malate] | 98 | 99 | 97.6 | 91.9 | 98.2 | 103 | 102 | 52.1
10 | CCCN(CCC)CCc1cccc2c1CC(=O)N2 [Ropinirole HCl] | 109 | 117 | 106 | 114 | 107 | 104 | 107 | 110
11 | NC(=O)N1c2ccccc2CC(=O)c2ccccc21 [Oxcarbazepine] | 104 | 105 | 116 | 102 | 108 | 127 | 116 | 109
12 | CC1(C)O[C@@H]2[C@@H](CO[C@@]3(COS(N)(=O)=O)OC(C)(C)O[C@@H]23)O1 [Topiramate] | 97.3 | 91.8 | 108 | 100 | 104 | 107 | 98 | 98.8
13 | COc1cc2nc(N3CCN(C(=O)C4COc5ccccc5O4)CC3)nc(N)c2cc1OC (centres undefined) [Doxazosin mesylate] | 104 | 107 | 108 | 106 | 105 | 102 | 103 | 114
14 | CCN[C@H]1CN(CCCOC)S(=O)(=O)c2sc(S(N)(=O)=O)cc21 [Brinzolamide] | 101 | 84.5 | 62.4 | 3.36 | 98.2 | 81.9 | 57.5 | 3.09
15 | O=P(O)(O)C(Cl)(Cl)P(=O)(O)O [Clodronate Disodium] | 114 | 114 | 114 | 115 | 117 | 111 | 113 | 113
16 | Nc1ncn([C@H]2C[C@H](O)[C@@H](CO)O2)c(=O)n1 [Decitabine] | 103 | 104 | 94.1 | 65.4 | 101 | 104 | 91.2 | 58.2
17 | CNC(=O)CN(CCN(CCN(CC(=O)[O-])CC(=O)NC)CC(=O)[O-])CC(=O)[O-].[Gd+3] [Gadodiamide] | 98 | 104 | 98.5 | 106 | 103 | 98.8 | 107 | 112

Row | SMILES | relative cell viability [1] | relative cell viability [2] | relative cell viability [3] | relative cell viability [4] | relative cell viability [5] | relative cell viability [6] | relative cell viability [7] | relative cell viability [8]
18 | O=C1N=C(O)NC1(c1ccccc1)c1ccccc1 [Phenytoin sodium] | 96.1 | 96.2 | 95.6 | 111 | 94.5 | 101 | 101 | 107
19 | NC(N)=Nc1nc(CSCC/C(N)=N/S(N)(=O)=O)cs1 [Famotidine] | 103 | 101 | 114 | 120 | 107 | 101 | 97.9 | 108
20 | CCC(=O)O[C@@H](O[P@](=O)(CCCCc1ccccc1)CC(=O)N1C[C@H](C2CCCCC2)C[C@H]1C(=O)O)C(C)C [Fosinopril sodium] | 106 | 99.9 | 101 | 108 | 101 | 103 | 106 | 111
21 | CCCCc1ncc(/C=C(\Cc2cccs2)C(=O)O)n1Cc1ccc(C(=O)O)cc1 [Eprosartan Mesylate] | 96.2 | 101 | 103 | 104 | 107 | 102 | 102 | 105
22 | NS(=O)(=O)Cc1noc2ccccc12 [Zonisamide] | 105 | 108 | 107 | 115 | 108 | 112 | 116 | 103
23 | O=C(NCCO[N+](=O)[O-])c1cccnc1 [Nicorandil] | 101 | 105 | 108 | 102 | 104 | 98.1 | 99.2 | 102
24 | Cc1nc2n(c(=O)c1CCN1CCC(c3noc4cc(F)ccc34)CC1)CCCC2 [Risperidone] | 104 | 109 | 106 | 113 | 104 | 109 | 104 | 114
25 | CNC(=C[N+](=O)[O-])NCCSCc1ccc(CN(C)C)o1 [Ranitidine] | 82.2 | 102 | 97.9 | 106 | 90.9 | 105 | 106 | 112
26 | COc1ccc2[nH]c([S@@+]([O-])Cc3ncc(C)c(OC)c3C)nc2c1 [Esomeprazole magnesium] | 107 | 113 | 114 | 118 | 104 | 114 | 115 | 119
27 | O=P(O)(O)C(O)(Cn1ccnc1)P(=O)(O)O [Zoledronic Acid] | 104 | 100 | 100 | 111 | 104 | 107 | 102 | 109
28 | Cn1c(CNc2ccc(C(=N)N)cc2)nc2cc(C(=O)N(CCC(=O)O)c3ccccn3)ccc21 | 104 | 96 | 102 | 108 | 102 | 102 | 102 | 106
29 | CCCCOc1ccc(OCCCN2CCOCC2)cc1 [Pramoxine HCl] | 106 | 110 | 110 | 118 | 110 | 107 | 97.5 | 119
30 | CCCNC(C)C(=O)Nc1c(C)csc1C(=O)OC (centres undefined) [Articaine HCl] | 105 | 103 | 57.4 | 105 | 103 | 101 | 103 | 107
31 | COc1cccc2c1C(=O)c1c(O)c3c(c(O)c1C2=O)C[C@@](O)(C(=O)CO)C[C@@H]3O[C@H]1C[C@H](N)[C@@H](O)[C@H](C)O1 [Epirubicin Hydrochloride] | 96.8 | 102 | 107 | 91.5 | 93.5 | 97.6 | 91.7 | 96.4
32 | NCCCC[C@H](N[C@@H](CCc1ccccc1)C(=O)O)C(=O)N1CCC[C@H]1C(=O)O [Lisinopril] | 111 | 94.9 | 100 | 107 | 101 | 94.7 | 107 | 108
33 | CCCCCN(C)CCC(O)(P(=O)(O)O)P(=O)(O)O [Ibandronate sodium] | 100 | 95.3 | 93.1 | 91 | 99.9 | 99.4 | 92.6 | 84.4
